# Measured values from PubChem BioAssay (NCATS).
# Values without a mark were called inactive. Results filed as inconclusive are left out. Activity calls are given as the source filed them. Unless noted, calls follow the shape of the dose curve; as a rule, active = well fitted curve in either direction with a large enough effect (not every such curve was filed as active); inconclusive = small, poorly fitted or top-dose-only effect, or another doubt; inactive = flat fitted curve, though single readings scatter.
# Columns and labels:
# [1] = AP1 Signaling Pathway (AID 357); conditions: ME-180 AP-1-bla reporter, EGF-induced, beta-lactamase ratio, 5 h; at 17.2 µM (top of the series) unless noted;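 also: ME-180 reporter cells stimulated with EGF at its EC50 level; % is scaled to controls: 0 for no effect and ±100 for the full control effect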
# Procedure, shortened: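 Read-out was the 460nm/530nm emission ratio (excitation 405nm) after CCF4 loading for 2.5 hours at room temperature. Cells carried an AP-1-driven beta-lactamase reporter, were stimulated with EC50 EGF plus compound for 5 hours, and AC50 values came from titrations.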
# [2] = target: Cytochrome P450 1A2 (Homo sapiens) (UniProt P05177); experiment: p450-cyp1a2 (AID 410; calls by dose curve; also: potency is read from the fitted curve at half-maximal effect;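 as to activity change, negative = inhibition: -100% = full effect of reference inhibitor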)
# Cytochrome P450 1A2 (Homo sapiens), sequence (P05177 whole entry, looked up): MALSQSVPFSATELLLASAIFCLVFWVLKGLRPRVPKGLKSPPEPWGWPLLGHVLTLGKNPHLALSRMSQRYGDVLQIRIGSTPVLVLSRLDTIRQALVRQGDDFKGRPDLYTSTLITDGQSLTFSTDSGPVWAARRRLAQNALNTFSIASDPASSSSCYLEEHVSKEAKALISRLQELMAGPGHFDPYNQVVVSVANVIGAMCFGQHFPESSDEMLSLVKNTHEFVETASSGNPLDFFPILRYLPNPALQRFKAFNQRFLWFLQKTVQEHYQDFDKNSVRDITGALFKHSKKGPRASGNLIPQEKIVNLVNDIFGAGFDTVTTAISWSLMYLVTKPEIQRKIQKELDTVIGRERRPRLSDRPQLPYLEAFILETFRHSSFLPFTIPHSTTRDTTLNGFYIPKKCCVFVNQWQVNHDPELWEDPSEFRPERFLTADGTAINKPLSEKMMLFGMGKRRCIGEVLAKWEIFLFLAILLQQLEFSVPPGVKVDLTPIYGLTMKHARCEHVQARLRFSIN
# Procedure, shortened: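 O-Demethylation of luciferin 6' methyl ether by human CYP1A2 is monitored as luciferase luminescence. Substrate sits at Km (100uM); enzyme is 20nM. Values are scaled to 57 uM furafylline as maximal inhibition.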
# [3] = target: Glucocorticoid receptor (Homo sapiens) (UniProt P04150); experiment: GR-GFP Redistribution (AID 450;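 active = compounds whose dose series gives a full or clear partial fitted curve of increased nuclear translocation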; also: potency is read from the fitted curve at half-maximal effect)
# Glucocorticoid receptor (Homo sapiens), sequence (P04150 whole entry, looked up, the tested form may be a part): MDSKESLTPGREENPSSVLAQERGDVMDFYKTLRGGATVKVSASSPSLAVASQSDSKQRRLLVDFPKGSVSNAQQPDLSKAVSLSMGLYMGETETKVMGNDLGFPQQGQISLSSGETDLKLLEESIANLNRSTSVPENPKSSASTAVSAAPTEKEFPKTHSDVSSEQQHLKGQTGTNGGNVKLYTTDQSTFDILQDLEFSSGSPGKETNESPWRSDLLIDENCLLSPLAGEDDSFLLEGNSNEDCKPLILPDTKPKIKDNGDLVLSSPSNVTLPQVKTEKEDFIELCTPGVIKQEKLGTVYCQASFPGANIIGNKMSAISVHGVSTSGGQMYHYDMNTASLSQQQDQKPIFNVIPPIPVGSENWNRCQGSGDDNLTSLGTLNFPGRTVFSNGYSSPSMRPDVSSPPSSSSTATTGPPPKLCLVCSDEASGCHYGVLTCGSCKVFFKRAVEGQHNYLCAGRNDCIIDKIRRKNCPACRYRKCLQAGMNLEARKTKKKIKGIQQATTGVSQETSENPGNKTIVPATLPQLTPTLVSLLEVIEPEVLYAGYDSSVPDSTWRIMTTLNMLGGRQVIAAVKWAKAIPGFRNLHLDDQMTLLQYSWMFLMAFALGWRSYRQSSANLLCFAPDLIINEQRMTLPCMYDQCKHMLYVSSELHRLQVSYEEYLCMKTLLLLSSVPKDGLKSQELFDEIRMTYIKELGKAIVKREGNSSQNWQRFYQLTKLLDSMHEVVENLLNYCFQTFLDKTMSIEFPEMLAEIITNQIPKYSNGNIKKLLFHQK
# [4] = target: Glucocorticoid receptor (Homo sapiens) (UniProt P04150); experiment: GR-EFC Redistribution (AID 451; calls by dose curve; also: potency is read from the fitted curve at half-maximal effect); conditions: CHO-K1 GR-EFC translocation, beta-gal luminescence, 2 h
# Procedure, shortened: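 CHO-K1 cells expressing nuclear EA and GR-ED fragments of b-gal; compounds titrated up to 46 uM final, 2 h at 37 C. GR nuclear translocation read as complemented b-gal luminescence after 1 h RT detection.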
# [5] = target: 3',5'-cyclic-AMP phosphodiesterase 4B (Homo sapiens) (UniProt Q07343); experiment: qHTS Assay for Inhibitors of PDE-IV (AID 607; active = well fitted activation curve with a large enough effect in the main read-out, with a control signal flat, not every such curve was filed as active; also: % of control where 0% means no effect)
# 3',5'-cyclic-AMP phosphodiesterase 4B (Homo sapiens), sequence (Q07343 whole entry, looked up): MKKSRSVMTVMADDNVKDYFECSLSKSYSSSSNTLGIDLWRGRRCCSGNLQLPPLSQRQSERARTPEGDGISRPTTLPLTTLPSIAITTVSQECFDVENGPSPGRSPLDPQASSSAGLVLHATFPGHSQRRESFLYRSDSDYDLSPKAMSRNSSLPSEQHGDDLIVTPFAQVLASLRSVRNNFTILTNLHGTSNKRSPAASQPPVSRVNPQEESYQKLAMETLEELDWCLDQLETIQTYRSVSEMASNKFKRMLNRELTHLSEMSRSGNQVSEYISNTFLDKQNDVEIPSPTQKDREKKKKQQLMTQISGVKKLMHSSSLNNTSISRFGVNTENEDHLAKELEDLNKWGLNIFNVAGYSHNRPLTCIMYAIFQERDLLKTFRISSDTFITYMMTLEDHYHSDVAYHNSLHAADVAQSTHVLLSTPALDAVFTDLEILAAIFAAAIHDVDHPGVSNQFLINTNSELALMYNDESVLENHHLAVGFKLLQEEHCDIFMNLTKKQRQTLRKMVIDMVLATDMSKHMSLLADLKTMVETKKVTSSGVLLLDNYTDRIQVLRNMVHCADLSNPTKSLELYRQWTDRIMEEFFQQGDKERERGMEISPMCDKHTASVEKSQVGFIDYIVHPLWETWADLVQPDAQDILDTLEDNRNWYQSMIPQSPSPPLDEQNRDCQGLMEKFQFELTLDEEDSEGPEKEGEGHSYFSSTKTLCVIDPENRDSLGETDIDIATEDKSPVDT
# Procedure, shortened: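 HEK293 ACTOne cells with CNG channel (1000/well), endogenous PDE4; membrane potential dye, compounds up to 22.9 uM final. Fluorescence Ex 535/Em 590; RO 20-1724 (100 uM final) as reference.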
# [6] = target: Cytochrome P450 3A4 (Homo sapiens) (UniProt P08684); experiment: qHTS Assay for Activators of Cytochrome P450 3A4 (AID 885; active = well fitted curve in the direction sought with a large enough effect; an effect the other way counts as inactive or inconclusive; also: nearly all actives have a fitted effect of over 65% in size)
# Cytochrome P450 3A4 (Homo sapiens), sequence (P08684 whole entry, looked up): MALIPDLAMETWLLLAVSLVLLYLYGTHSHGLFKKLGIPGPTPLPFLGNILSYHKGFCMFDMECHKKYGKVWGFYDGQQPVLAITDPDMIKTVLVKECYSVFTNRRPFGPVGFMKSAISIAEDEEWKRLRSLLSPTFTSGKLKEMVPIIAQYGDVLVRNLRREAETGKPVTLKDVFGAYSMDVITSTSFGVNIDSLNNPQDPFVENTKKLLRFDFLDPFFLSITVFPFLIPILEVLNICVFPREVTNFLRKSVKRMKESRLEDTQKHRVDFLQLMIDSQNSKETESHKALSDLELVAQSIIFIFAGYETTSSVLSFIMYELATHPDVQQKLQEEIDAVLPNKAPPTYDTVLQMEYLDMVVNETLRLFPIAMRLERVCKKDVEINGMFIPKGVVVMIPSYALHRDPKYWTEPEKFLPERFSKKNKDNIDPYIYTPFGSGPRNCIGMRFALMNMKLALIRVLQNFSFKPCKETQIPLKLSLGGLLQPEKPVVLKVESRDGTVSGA
# Procedure, shortened: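 Human CYP3A4 dealkylates Luciferin-PPXE to luciferin, which luciferase detection converts to light. Substrate was at its KM (25uM), buffer 200mM KPO4, reaction 60 min at RT.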
# [7] = target: Cytochrome P450 2D6 (Homo sapiens) (UniProt P10635); experiment: qHTS Assay for Inhibitors and Substrates of Cytochrome P450 2D6 (AID 891; active = well fitted curve in the direction sought with a large enough effect; an effect the other way counts as inactive or inconclusive; also: nearly all actives have a fitted effect of over 60% in size; also: potency is read from the fitted curve at half-maximal effect)
# Cytochrome P450 2D6 (Homo sapiens), sequence (P10635 whole entry, looked up): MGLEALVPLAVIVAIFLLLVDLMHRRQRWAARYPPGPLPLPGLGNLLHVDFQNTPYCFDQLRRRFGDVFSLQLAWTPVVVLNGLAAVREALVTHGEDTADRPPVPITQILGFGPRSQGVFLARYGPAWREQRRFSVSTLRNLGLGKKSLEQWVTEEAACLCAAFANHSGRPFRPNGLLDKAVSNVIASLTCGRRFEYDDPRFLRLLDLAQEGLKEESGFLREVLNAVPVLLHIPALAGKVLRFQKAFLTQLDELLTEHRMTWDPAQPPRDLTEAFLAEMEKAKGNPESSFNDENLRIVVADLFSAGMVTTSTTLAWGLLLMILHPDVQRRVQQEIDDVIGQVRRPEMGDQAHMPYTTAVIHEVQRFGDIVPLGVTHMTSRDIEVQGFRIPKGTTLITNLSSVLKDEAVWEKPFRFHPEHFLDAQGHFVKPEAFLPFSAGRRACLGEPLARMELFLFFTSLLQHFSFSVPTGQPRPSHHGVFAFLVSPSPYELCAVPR
# Procedure, shortened: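 Luminescent read-out of luciferin formed by 5 nM human CYP2D6 demethylating 30 uM Luciferin-ME EGE (Km level) over 60 min at room temperature after NADPH regeneration addition. Data normalized to full inhibition by 1.43 uM quinidine.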
# [8] = target: Ubiquitin carboxyl-terminal hydrolase 1 (Homo sapiens) (UniProt O94782); experiment: Inhibitors of USP1/UAF1: Pilot qHTS (AID 504865; active = well fitted curve in the direction sought with a large enough effect; an effect the other way counts as inactive or inconclusive; also: potency is read from the fitted curve at half-maximal effect; nearly all actives have a fitted effect of over 35% in size)
# Procedure, shortened: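 Enzyme-free wells gave the negative control, while test wells held 1nM USP1/UAF1 preincubated with compound for 15 min at room temperature. Ub-Rho at 150nM final started the reaction, and fluorescence at 480/540 nm was recorded kinetically.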
# [9] = NFAT Signaling Pathway (AID 444); conditions: Jurkat NFAT-bla M1, carbachol, beta-lactamase ratio, 5 h; at 17.2 µM (top of the series) unless noted;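 also: carbachol stimulus at about its EC50 of 1 µM final; % is scaled to controls: 0 for no effect and ±100 for the full control effect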
# Procedure, shortened: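 Jurkat cells with NFAT-driven β-lactamase reporter and co-expressed M1 receptor, stimulated with carbachol (final 1 uM, ~EC50), compound titration, 5 h at 37 °C. CCF4 loaded 1 h at RT; 460/530 nm ratio gave %activity and AC50.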
# [10] = Stat Signaling Pathway (AID 446); conditions: ME-180 SIE beta-lactamase reporter, IL-6 stimulated, 5 h; at 17.2 µM (top of the series) unless noted;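 also: ME-180 cervical cancer cells given 40 pM IL-6 alongside compound; SIE-controlled beta-lactamase reporter measured as 460/530 nm FRET emission ratio; % is scaled to controls: 0 for no effect and ±100 for the full control effect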
# Procedure, shortened: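 Normalization used AC90 stimulation (300 pM IL-6) and AC90 inhibition (125 nM pan-JAK inhibitor at 40 pM IL-6). The underlying signal is SIE-driven beta-lactamase in ME-180 cells after 5 h IL-6 exposure with compound.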
# [11] = target: Mitogen-activated protein kinase 10 (Mus musculus) (UniProt Q61831); experiment: JNK3 AlphaScreen Assay (AID 530);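 also: kinase came from lysate of stimulated human HepG2 cells; signal reports phosphorylation of biotinylated GST-cJun 1-79 at Ser73 with 10 µM ATP; % is scaled to controls: 0 for no effect and ±100 for the full control effect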
# Procedure, shortened: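 Activity was read by AlphaScreen after JNK3-containing HepG2 lysate (cytokine pre-activated) phosphorylated biotinylated GST-cJun with 10 uM ATP at room temperature. Phospho-Ser73 cJun antibody with Protein-A acceptor beads provided detection.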
# [12] = target: Cytochrome P450 2C9 (Homo sapiens) (UniProt P11712); experiment: qHTS Assay for Inhibitors and Substrates of Cytochrome P450 2C9 (AID 883; active = well fitted curve in the direction sought with a large enough effect; an effect the other way counts as inactive or inconclusive; also: % is scaled to controls: 0 for no effect and ±100 for the full control effect; nearly all actives have a fitted effect of over 60% in size)
# Cytochrome P450 2C9 (Homo sapiens), sequence (P11712 whole entry, looked up): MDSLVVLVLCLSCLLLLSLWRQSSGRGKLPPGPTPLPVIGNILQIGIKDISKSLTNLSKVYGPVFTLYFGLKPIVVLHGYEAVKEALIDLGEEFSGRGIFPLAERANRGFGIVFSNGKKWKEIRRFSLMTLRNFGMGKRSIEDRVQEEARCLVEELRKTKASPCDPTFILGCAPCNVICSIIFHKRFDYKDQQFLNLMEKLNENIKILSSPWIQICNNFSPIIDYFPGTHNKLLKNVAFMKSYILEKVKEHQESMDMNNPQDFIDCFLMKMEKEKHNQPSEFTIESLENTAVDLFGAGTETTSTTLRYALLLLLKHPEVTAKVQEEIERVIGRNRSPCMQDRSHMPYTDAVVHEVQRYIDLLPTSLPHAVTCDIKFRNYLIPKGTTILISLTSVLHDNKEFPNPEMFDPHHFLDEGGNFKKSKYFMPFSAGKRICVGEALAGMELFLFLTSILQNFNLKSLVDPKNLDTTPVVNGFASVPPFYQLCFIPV
# Procedure, shortened: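 Human CYP2C9 (10nM) with Luciferin-H at 100uM (its KM) in 25mM KPO4; compound preincubated 10 min at 37C, then NADPH regeneration for 60 min at 37C. Luciferin read by luminescence after detection reagent; normalized to 57uM sulphaphenazole as full inhibition.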
# [13] = Confirmation and Secondary Assay for Modulators of Hemoglobin Beta Chain Splicing at IVS2 705 locus (AID 930; active = well fitted curve in the direction sought with a large enough effect; an effect the other way counts as inactive or inconclusive;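 also: HeLa cells stably expressing the EGFP-705 splicing reporter; GFP fluorescence per well restored by corrected splicing of the IVS2-705 intron in EGFP; % of control where 0% means no effect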)
# Procedure, shortened: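 Read-out: total peak GFP fluorescence per well (488 nm excitation, 500-520 nm emission) by laser-scanning cytometry. Cells: HeLa EGFP-705 splicing reporter, 2 days compound exposure in Optimem/2% FCS.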
# [14] = qHTS Assay for Identification of Small Molecule Antagonists for NFkB Signaling Pathway (AID 895; active = well fitted inhibition curve with a large enough effect in the signal ratio, with a control signal flat, not every such curve was filed as active; the % refers to the signal ratio; also: % is scaled to controls: 0 for no effect and ±100 for the full control effect)
# Procedure, shortened: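 ME-180 NFkB-bla cells (beta-lactamase under NFkB response element), plated overnight, treated with compound then 10 pM TNF alpha (about EC50) for 5 hrs at 37 C. LiveBLAzer FRET read at 460/530 nm emission, 405 nm excitation.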
# [15] = target: Muscarinic acetylcholine receptor M1 (Rattus norvegicus) (UniProt P08482); experiment: qHTS Assay for Antagonists of Acetylcholine Muscarinic M1 Receptor: Kinetic Measurement of Intracellular Calcium Response (AID 943; active = well fitted curve in the direction sought with a large enough effect; an effect the other way counts as inactive or inconclusive; also: potency is read from the fitted curve at half-maximal effect; nearly all actives have a fitted effect of over 75% in size)
# Muscarinic acetylcholine receptor M1 (Rattus norvegicus), sequence (P08482 whole entry, looked up): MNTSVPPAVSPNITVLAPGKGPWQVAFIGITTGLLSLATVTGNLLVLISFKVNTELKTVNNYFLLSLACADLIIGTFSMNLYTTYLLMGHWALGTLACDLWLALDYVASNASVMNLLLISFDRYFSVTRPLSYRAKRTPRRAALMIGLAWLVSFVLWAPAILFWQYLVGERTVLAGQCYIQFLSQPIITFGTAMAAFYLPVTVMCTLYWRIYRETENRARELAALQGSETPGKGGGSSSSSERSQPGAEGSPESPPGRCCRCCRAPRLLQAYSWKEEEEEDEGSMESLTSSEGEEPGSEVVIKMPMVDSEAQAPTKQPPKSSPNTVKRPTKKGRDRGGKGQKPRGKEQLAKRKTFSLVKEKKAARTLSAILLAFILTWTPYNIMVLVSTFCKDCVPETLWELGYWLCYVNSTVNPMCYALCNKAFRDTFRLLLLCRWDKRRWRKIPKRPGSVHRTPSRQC
# Procedure, shortened: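 Antagonism is measured as inhibition of the carbachol-evoked calcium rise in CHO cells transfected with rat M1. Cells are dye-loaded, exposed to compound for 10 min, then stimulated with 100 nM carbachol (EC80).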
# [16] = target: Pyruvate kinase (Leishmania mexicana) (UniProt Q27686); experiment: qHTS Validation Assay for Inhibitors of Leishmania Mexicana Pyruvate Kinase (AID 945; active = well fitted curve in the direction sought with a large enough effect; an effect the other way counts as inactive or inconclusive;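 also: 0% = DMSO only neutral control wells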)
# Pyruvate kinase (Leishmania mexicana), sequence (Q27686 2-499 E452W): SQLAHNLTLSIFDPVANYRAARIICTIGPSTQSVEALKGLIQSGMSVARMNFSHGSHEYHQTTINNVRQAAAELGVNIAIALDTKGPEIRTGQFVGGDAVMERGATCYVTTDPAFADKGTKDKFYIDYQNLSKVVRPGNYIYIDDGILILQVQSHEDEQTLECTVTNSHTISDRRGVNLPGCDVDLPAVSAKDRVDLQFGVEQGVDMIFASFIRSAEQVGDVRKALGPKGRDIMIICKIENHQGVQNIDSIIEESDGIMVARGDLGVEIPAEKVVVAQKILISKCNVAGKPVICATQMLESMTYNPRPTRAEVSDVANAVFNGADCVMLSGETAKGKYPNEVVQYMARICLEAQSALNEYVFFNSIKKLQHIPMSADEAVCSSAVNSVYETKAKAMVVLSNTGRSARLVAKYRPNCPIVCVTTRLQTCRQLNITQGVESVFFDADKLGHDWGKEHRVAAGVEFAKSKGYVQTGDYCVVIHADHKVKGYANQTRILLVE
# Procedure, shortened: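 Luminescent ATP detection (PKLight) after a 1 h room-temperature reaction of 0.2 nM LmPYK E451W mutant with 0.5 mM PEP and 0.1 mM ADP at pH 7.2. Activity is normalized to DMSO-only control wells.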
# [17] = target: Pyruvate kinase PKM (Homo sapiens) (UniProt P14618); experiment: qHTS Assay for Activators of Human Muscle Pyruvate Kinase (AID 954; active = well fitted curve in the direction sought with a large enough effect, not every such curve was filed as active;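 also: 0% = uninhibited enzyme and -100% = no enzyme or full thiadiazolimine inhibition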)
# Procedure, shortened: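 Compound pinned into substrate mix (0.5 mM PEP, 0.1 mM ADP), then 0.1 nM PKM2 added; 1 h, RT. Stop/detection luciferase reagent added, luminescence read. Normalized to no-inhibition and no-enzyme or reference-inhibitor controls.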
# [18] = target: Alpha-galactosidase A (Homo sapiens) (UniProt P06280); experiment: Counterscreen for Glucocerebrosidase Inhibitors: qHTS Assay for Human alpha-Galactosidase at pH 4.5 (AID 992; active = well fitted curve in the direction sought with a large enough effect; an effect the other way counts as inactive or inconclusive; also: 0% is about no effect)
# Alpha-galactosidase A (Homo sapiens), sequence (P06280 whole entry, looked up): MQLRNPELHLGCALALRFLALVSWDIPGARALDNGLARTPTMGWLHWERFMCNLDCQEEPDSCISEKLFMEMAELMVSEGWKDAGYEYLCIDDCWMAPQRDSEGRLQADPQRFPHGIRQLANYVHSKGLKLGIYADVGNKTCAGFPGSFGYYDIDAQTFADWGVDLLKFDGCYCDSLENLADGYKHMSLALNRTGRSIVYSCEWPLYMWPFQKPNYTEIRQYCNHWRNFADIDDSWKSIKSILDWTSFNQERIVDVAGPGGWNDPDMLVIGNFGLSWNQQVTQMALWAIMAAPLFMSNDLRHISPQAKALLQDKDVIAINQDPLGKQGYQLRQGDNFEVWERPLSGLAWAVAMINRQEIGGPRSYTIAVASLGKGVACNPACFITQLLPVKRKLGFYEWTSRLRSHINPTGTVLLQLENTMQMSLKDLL
# Procedure, shortened: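 Steps: enzyme (2 nM final), then compound across 0.7 nM to 77 uM, then 80 uM fluorogenic galactopyranoside substrate; incubate 20 min at room temperature; quench at pH 10; measure fluorescence at 365/440 nm.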
# [19] = target: alpha-glucosidase (Oryza sativa, rice) (UniProt Q653V4); experiment: Counterscreen for Glucocerebrosidase Inhibitors: qHTS Assay for Rice alpha-Glucosidase at pH 5.0 (AID 997; active = well fitted curve in the direction sought with a large enough effect; an effect the other way counts as inactive or inconclusive;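 also: 0% = full activity with enzyme and -100% = basal without enzyme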)
# Procedure, shortened: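 Endpoint fluorogenic assay at pH 5.0: compounds (0.7 nM to 77 uM) titrated against 4 nM rice enzyme and 400 uM 4-MU-alpha-glucoside for 20 min at room temperature; NaOH/glycine stop, read ex 365/em 440 nm, Hill-fitted AC50.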
compound,measurement,setting,value
COc1cccc2c1C(=O)c1c(O)c3c(c(O)c1C2=O)C[C@](O)(C(C)=O)C[C@H]3O[C@@H]1C[C@H](N)[C@H](O)[C@H](C)O1,"activity change, negative = inhibition",[1],-116% (active)
same,Potency,[2],inactive
same,Potency,[3],> 20.6 µM
same,Potency,[4],> 20.6 µM
same,Potency,[5],inactive
same,Potency,[6],inactive
same,Potency,[7],inactive
same,Potency,[8],31.6 µM (active)
CO[C@H]1C=CO[C@@]2(C)Oc3c(C)c(O)c4c(O)c(c(C=NN5CCN(C)CC5)c(O)c4c3C2=O)NC(=O)C(C)=CC=C[C@H](C)[C@H](O)[C@@H](C)[C@@H](O)[C@@H](C)[C@H](OC(C)=O)[C@@H]1C,"activity change, negative = inhibition",[1],-3.11%
same,"activity change, negative = inhibition",[9],18.4%
same,"activity, negative = inhibition",[10],1.14%
CCN1CCC[C@@H]1CNC(=O)c1c(OC)ccc(I)c1O,"activity change, negative = inhibition",[1],-2.43% [at 38 µM]
same,Potency,[2],15.8 µM (active)
same,"activity, negative = inhibition",[10],-4.45% [at 38 µM]
same,Potency,[3],> 46 µM
same,Potency,[4],> 46 µM
same,Potency,[11],inactive
same,Potency,[5],inactive
same,Potency,[12],inactive
same,Potency,[7],0.199 µM (active)
COC(=O)C(NC(C)=O)(Nc1ccccc1)C(=O)OC,"activity change, negative = inhibition",[1],2.11%
same,"activity change, negative = inhibition",[9],-1.66%
same,"activity, negative = inhibition",[10],13.2%
same,Potency,[3],> 20.6 µM
CN1C(=O)C2(c3ccccc31)C1CCCC=C1C(C#N)=C(N)C2(C#N)C#N (stereo not drawn),"activity change, negative = inhibition",[1],-21.4%
same,"activity change, negative = inhibition",[9],-15.5%
same,"activity, negative = inhibition",[10],-7.56%
COc1cc(Cn2ccnc2)c(OC)cc1Cn1ccnc1,"activity change, negative = inhibition",[1],5.72%
same,"activity change, negative = inhibition",[9],-19.5%
same,"activity, negative = inhibition",[10],4.23%
same,Potency,[3],> 20.6 µM
COCCNc1nc(-c2ccc(N(C)C)cc2)nc2ccccc12,"activity change, negative = inhibition",[1],26.5% [at 7.69 µM]
same,Potency,[2],0.631 µM (active)
same,"activity, negative = inhibition",[10],4.49% [at 7.69 µM]
same,Potency,[3],> 46 µM
same,Potency,[4],> 46 µM
same,Potency,[11],inactive
same,Potency,[5],inactive
same,Potency,[6],inactive
same,Potency,[13],inactive
O[Si@](CCCN1CCCCC1)(c1ccc(F)cc1)C1CCCCC1,"activity change, negative = inhibition",[1],11.3% [at 38 µM]
same,Potency,[2],inactive
same,"activity, negative = inhibition",[10],1.42% [at 38 µM]
same,Potency,[3],> 46 µM
same,Potency,[4],> 46 µM
same,Potency,[11],inactive
same,Potency,[5],inactive
same,Potency,[14],inactive
same,Potency,[15],0.178 µM (active)
same,Potency,[16],inactive
same,outcome,[17],inactive
same,outcome,[18],inactive
same,outcome,[19],inactive
